PAFAH1B3 inh: PAFAH1B3 enzyme inhibitors, primary screen, biochemical, fluorescence polarization, human. recombinant PAFAH1B3, FP-rhodamine probe. inhibition, % at 3.39 µM. actives 0.28% (n = 340,000). AID 492972, 2010;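 active = inhibition above the screen-wide average of all tested compounds plus 3 SD, cut at about 25% in these data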
LYPLA1 inh: LYPLA1 inhibitors, primary screen, counter-screen for PME1 inhibitor project, biochemical, fluorescence polarization, FP-Rh probe ABPP | Acyl-protein thioesterase 1 (Homo sapiens), O75608 | recombinant LYPLA1 | actives 0.16% (n = 320,000) | inhibition, % at 5.9 µM;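 active = inhibition above the mean of all tested compounds plus 3 SD, set per campaign, cut at about 14% in these data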;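 also: inhibitors block serine hydrolase probe labeling of LYPLA1 so polarization falls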
pPAFAH inh: pPAFAH enzyme inhibitors, primary screen, biochemical, fluorescence polarization, human; actives 1.5% (n = 330,000); AID 463082, 2010; recombinant pPAFAH, FP-rhodamine probe fluorescence polarization; inhibition, % at 3.39 µM; Platelet-activating factor acetylhydrolase (Homo sapiens), Q13093;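 active = inhibition above the mean inhibition across the screen plus 3 SD, cut at about 25% in these data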;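 also: inhibitors block binding of the rhodamine activity-based probe so polarization drops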
PAFAH2 inh: PAFAH2 enzyme inhibitors, primary screen, biochemical, fluorescence polarization, human; Platelet-activating factor acetylhydrolase 2, cytoplasmic (Homo sapiens), Q99487; recombinant PAFAH2, FP-rhodamine activity probe; inhibition, % at 3.39 µM; actives 0.99% (n = 340,000);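 active = inhibition above the mean over all tested compounds plus 3 SD, cut at about 30% in these data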;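 also: inhibitors block probe labeling of enzyme so polarization drops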
PAFAH1B2 inh: PAFAH1B2 enzyme inhibitors, primary screen, biochemical, fluorescence polarization, human. inhibition, % at 3.39 µM. recombinant PAFAH1B2, FP-rhodamine activity probe. actives 1.2% (n = 340,000);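 active = inhibition above the mean of all tested compounds plus 3 SD, cut at about 24% in these data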
Target sequence (P68402 whole entry, looked up): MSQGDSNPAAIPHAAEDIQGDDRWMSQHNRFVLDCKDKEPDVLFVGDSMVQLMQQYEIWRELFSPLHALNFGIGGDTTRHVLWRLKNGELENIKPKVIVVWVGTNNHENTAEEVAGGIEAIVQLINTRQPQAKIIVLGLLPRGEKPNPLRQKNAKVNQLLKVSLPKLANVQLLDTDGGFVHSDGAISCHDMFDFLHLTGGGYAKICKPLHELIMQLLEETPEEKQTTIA
LYPLA2 inh: LYPLA2 inhibitors, primary screen, counter-screen for PME1 inhibitor project, biochemical, fluorescence polarization, FP-Rh probe ABPP; inhibition, % at 5.9 µM; recombinant LYPLA2; Acyl-protein thioesterase 2 (Homo sapiens), O95372; actives 0.38% (n = 320,000);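 active = inhibition above the screen-wide mean plus 3 SD, limit set per campaign, cut at about 26% in these data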
Target sequence (O95372 whole entry, looked up): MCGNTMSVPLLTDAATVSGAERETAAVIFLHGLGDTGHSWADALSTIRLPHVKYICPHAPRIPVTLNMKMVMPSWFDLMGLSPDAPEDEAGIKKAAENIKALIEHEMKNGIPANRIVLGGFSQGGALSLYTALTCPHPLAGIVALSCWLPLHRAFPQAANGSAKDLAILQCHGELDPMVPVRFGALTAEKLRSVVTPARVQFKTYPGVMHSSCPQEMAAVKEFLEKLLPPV
pPAFAH FP conf: pPAFAH (PLA2G7) enzyme inhibitors, confirmation, biochemical, fluorescence polarization, human | inhibition, % at 3.39 µM | shares compounds with pPAFAH inh | recombinant pPAFAH, FP-Rh probe fluorescence polarization | actives 72% (n = 2,300);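 active = mean inhibition of the triplicate above the hit cutoff set for the earlier primary screen, cut at about 25% in these data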
PAFAH2 FP conf: PAFAH2 enzyme inhibitors, confirmation, biochemical, fluorescence polarization, human. shares compounds with PAFAH2 inh. recombinant PAFAH2, FP-rhodamine activity probe. inhibition, % at 3.39 µM. actives 65% (n = 2,300). AID 493030, 2011;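 active = mean inhibition over three repeats above a set limit taken from the earlier primary screen, cut at about 30% in these data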;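 also: inhibitor blocks binding of rhodamine activity probe so polarization falls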
Numbers stand for hits; – = inactive; · = no result shown. Rows were chosen to be rich in hits. Some 2.9% of all compounds tested hit in one or more screens of this group.

SMILES	PAFAH1B3 inh	LYPLA1 inh	pPAFAH inh	PAFAH2 inh	PAFAH1B2 inh	LYPLA2 inh	pPAFAH FP conf	others
O=C(NCCc1ccc(Cl)cc1)c1n[nH]c2ccccc12	–	–	–	–	–	–	·
O=C(Nc1cnc2ccccc2c1)c1ccncc1	–	–	51.6	–	–	–	–
COc1cccc(/C=C/C(=O)OCC(=O)Nc2cc(C(F)(F)F)ccc2Cl)c1	–	–	–	33	–	–	·	PAFAH2 FP conf=–
COc1ccc(O)cc1	–	·	–	–	–	·	·
O=C1c2ccc(-c3ccc(F)cc3OCc3ccccc3)cc2S(=O)(=O)c2cccc(C(=O)N3CCN(c4ncc(Cl)cc4Cl)CC3)c21	–	·	37.4	–	–	·	25.4
N#CC1=C(N)n2c(s/c(=C\c3ccco3)c2=O)=C(C#N)C1c1ccco1 (stereo unspecified)	–	–	53	–	–	–	–
Oc1ccc(/C=N/Nc2ccnc3cc(Cl)ccc23)cc1O	54	–	36	–	25	–	45
COc1cc(OC)cc(-c2c(-c3cccs3)c3cc(-c4ccc(OCc5ccccc5)cc4)ccc3n2C)c1	–	·	45	–	–	·	–
CCCCCNC(=O)c1ccc2c(=O)[nH]c3c(C(=O)NCC4CCCO4)sc(=S)n3c2c1 (stereo unspecified)	38	–	62	45	49	–	74
Cc1nc(C)c(-c2ccc(SCC(=O)Nc3ccccc3)nn2)s1	–	–	–	–	–	–	·
C=CCn1c(C(CCCC)CC(O)COCCC)n[nH]c1=S (stereo unspecified)	–	–	–	–	–	–	·
COC(=O)c1[nH]c2cc(OC)ccc2c1NC(=O)CCN1CCCCC1	–	–	39	–	–	–	–
CC(=O)N1N=C(c2ccc(C)cc2)OC1c1ccc(Br)cc1 (stereo unspecified)	–	–	–	–	–	–	·
CNc1ncnc(Sc2nc(N)nc3nc[nH]c23)c1[N+](=O)[O-]	–	·	·	–	–	·	·
CC(OC(=O)c1cccc([N+](=O)[O-])c1)C(=O)N1CCc2ccccc21 (stereo unspecified)	–	–	–	–	–	–	·
CCOc1ncccc1C(=O)OCC(=O)N1CCN(S(=O)(=O)c2ccc(Cl)cc2)CC1	–	–	–	–	–	–	·
CC1=C(C(=O)Nc2ccc(CC(=O)NCc3ccc(OC(C)C)cc3)cc2)SCCO1	–	–	37.5	–	–	–	–
O=C(NCc1ccco1)c1sc(=S)n2c1[nH]c(=O)c1ccccc12	–	–	47	–	–	–	61
c1ccc(Nc2nc3ccccc3[nH]2)nc1	–	–	36	–	–	–	–
COC(=O)c1cc(C)sc1NC(=O)CN1CCN(C(=O)c2ccco2)CC1	–	–	–	–	–	–	·
Cc1cc(C)c(O)c(CN(C)Cc2cc(Cl)cc(Cl)c2O)c1	–	·	·	–	–	·	·
Oc1cccc(C=Nc2cccc3ccccc23)c1O	28	–	76	–	–	–	–
O=C(NCCc1ccccc1)c1ccc2nc(-c3ccco3)c(-c3ccco3)nc2c1	–	–	60.4	–	–	–	36.7
CC1=C(C(=O)N2CCOCC2)C(c2ccccc2F)C2=C(CC(C)(C)CC2=O)N1 (stereo unspecified)	–	–	–	–	–	–	·
O=C(CC1Nc2cccc3cccc(c23)NC1=O)Nc1ccc(F)cc1 (stereo unspecified)	–	–	60	–	–	–	–
SMILES	PAFAH1B3 inh	LYPLA1 inh	pPAFAH inh	PAFAH2 inh	PAFAH1B2 inh	LYPLA2 inh	pPAFAH FP conf	others
Cc1ccccc1CN1C(=O)c2ccccc2S(=O)c2ccc(C(=O)NCCCN3CCOCC3)cc21 (stereo unspecified)	–	–	–	–	–	–	·
O=C(N/N=C/c1cccc([N+](=O)[O-])c1O)c1cccs1	–	–	–	–	–	–	·
Cc1ccc(CNC(=O)c2ccc3c(=O)[nH]c4c(C(=O)NCC5CCCO5)sc(=S)n4c3c2)cc1 (stereo unspecified)	34	–	38	31	30	–	75
O=C(NCCO)c1ccc2nc(-c3ccco3)c(-c3ccco3)nc2c1	40.5	–	39.3	31.1	–	–	–
O=C(O)c1cc(NC(=O)c2ccc3c(c2)C(=O)N(Cc2ccccc2)C3=O)cc(C(=O)O)c1	–	–	–	–	–	–	·
O=C(C[C@H]1C/C=C\CC[C@H](Cc2ccc(F)cc2)C(=O)O[C@H](c2ccccc2)CNC1=O)N[C@H](CO)Cc1ccccc1	–	·	55	–	–	·	–
CCCC[n+]1ccn(C2=C([O-])c3ccccc3C(=O)/C2=N\S(=O)(=O)c2ccc(Br)cc2)c1	–	–	–	–	–	–	·
Oc1cccc(C=NCc2ccccc2)c1O	–	–	57	–	–	–	–
COC(=O)Cn1c(SCc2ccccc2)nc2ccccc21	–	–	–	–	–	–	·
CC(=O)Nc1ccc(N(C(=O)CNC(=O)c2ccco2)C(C(=O)NCc2ccco2)c2ccccc2)cc1 (stereo unspecified)	–	–	–	–	–	–	·
O=C(CNC(c1ccccc1)c1ccccc1)Nc1c(F)cccc1F	–	–	89	–	–	–	–
COc1cccc(-n2c(SCc3cc(=O)oc4cc(O)c(O)cc34)nc3ccccc3c2=O)c1	–	–	94	64	–	–	92	PAFAH2 FP conf=54
COc1cc(NS(=O)(=O)c2ccc(Nc3nc(-c4cccc([N+](=O)[O-])c4)cs3)cc2)nc(OC)n1	–	–	47	43	–	–	69	PAFAH2 FP conf=–
c1coc(-c2nc3ccccc3nc2-c2ccco2)c1	25.7	–	44.0	39.9	–	–	–
Cc1nc2ccc(NC(=O)N3CCCCC3)cc2nc1C	–	–	–	–	–	–	·
CC1=C(C(=O)Nc2ccc(C(=O)N3CCN(c4cccc(Cl)c4)CC3)cc2)SCCO1	–	–	42.0	–	–	–	–
Cc1cc(C)c(C#N)c(SCCS(=O)(=O)c2ccc(C(C)(C)C)cc2)n1	–	–	–	–	–	–	·
COc1ccc(N2CCC(CNC(=O)Nc3ccc(Cl)cc3)C2)cc1 (stereo unspecified)	–	–	36	–	–	–	–

Screening data as filed in PubChem.
